From PubChem BioAssay AID2165 (The Scripps Research Institute Molecular Screening Center, 2009)
Unmarked numbers belong to inactive results. The source made the active and inactive calls. Rule as the data show it: active = IC50 below about 9 µM; inactive = the rest.

Test system: Ba/F3 Cytotoxicity
Assay: JAK2V617F kinase, IRF1 reporter and Ba/F3 cytotoxicity panel, late-stage follow-up, HEL and Ba/F3 cells (AID 2165)

SMILES	IC50
COc1cc2ncnc(Nc3ccccc3)c2cc1OC	> 40 µM
COCCOc1cc2ncnc(Nc3cccc(C#Cc4ccc(O)cc4)c3)c2cc1OCCOC	3.68 µM (active)
Cc1ccc(O)c(NC(=O)COc2ccccc2Cl)c1	0.0217 µM (active)
Cc1ccc(O)c(NC(=O)COc2cccc3ccccc23)c1	1.95 µM (active)
COc1cc2ncnc(NC3CCCCC3)c2cc1OC	> 40 µM
N#C/C(=C\c1ccc(O)c(O)c1)C(=O)NCCc1ccccc1	0.3 µM (active)
N#C/C(=C\c1ccc(O)c(O)c1)C(=O)NCCCCc1ccccc1	0.33 µM (active)
Cc1cccc(OCC(=O)Nc2cccc(O)c2)c1	> 40 µM
COc1cc2ncnc(Nc3cccc(Cl)c3)c2cc1OC	> 40 µM
COc1cc2ncnc(Nc3ccc(OC(F)(F)F)cc3)c2cc1OC	> 40 µM
Cc1cc(C)c(C(=O)/C=C/c2ccccc2F)c(=O)[nH]1	0.69 µM (active)
Cc1[nH]c(=O)c(C(=O)C=Cc2ccccc2Cl)c2c1CCCC2	0.16 µM (active)
COCCOc1cc2ncnc(Nc3cccc(C#Cc4ccc(-c5ccccc5)cc4)c3)c2cc1OCCOC	> 40 µM
COc1cc2ncnc(Nc3cccc(Br)c3)c2cc1OC	> 40 µM
CCS(=O)(=O)c1ccc(O)c(NC(=O)COc2cccc(C)c2)c1	> 40 µM
Cc1ccc(O)c(NC(=O)COc2ccc(F)cc2)c1	0.0825 µM (active)
COc1ccc(C=CC(=O)c2c3c(c(C)[nH]c2=O)CCCC3)cc1	4.38 µM (active)
Cc1ccc(O)c(NC(=O)COc2ccccc2C)c1	3.84 µM (active)
Cc1nnc(NC(=O)COc2ccccc2)s1	> 40 µM

SMILES	IC50
Cc1ccc(O)c(NC(=O)COc2ccc(Br)cc2)c1	2.43 µM (active)
COc1cc2ncnc(N[C@H](C)c3ccccc3)c2cc1OC	3.19 µM (active)
Cc1cc2ncc(-c3ccc(O)c(O)c3)nc2cc1C	0.36 µM (active)
Cc1ccc(O)c(NC(=O)COc2cccc(C)c2C)c1	> 40 µM
COc1ccc(C)cc1NC(=O)Nc1ccc(Br)cn1	> 40 µM
COc1cc2ncnc(Sc3ccc(C)cc3)c2cc1OC	3.68 µM (active)
Cc1cccc(OCC(=O)Nc2cccc(C)c2C)c1	> 40 µM
O=C(NCCc1cccnc1)C1CCC(=O)N(CCc2cccc(F)c2)C1 (configuration not stated)	> 40 µM
CC(C)c1cc(C=C(C#N)C(=O)NCCCc2ccccc2)cc(C(C)C)c1O	4.29 µM (active)
Cc1[nH]c(=O)c(C(=O)C=Cc2ccc(Cl)cc2)c2c1CCCC2	2.48 µM (active)
COc1cc(/C=C(\C#N)C(N)=O)cc(CSc2nc3ccccc3s2)c1O	7.61 µM (active)
Cc1cccc(NC(=O)COc2cccc(C)c2)c1	> 40 µM
Cc1[nH]c(=O)c(C(=O)C=Cc2ccc(Cl)cc2Cl)c2c1CCCC2	1.45 µM (active)
Cc1[nH]c(=O)c(C(=O)C=Cc2ccc(Br)cc2)c2c1CCCC2	2.57 µM (active)
Cc1[nH]c(=O)c(C(=O)/C=C/c2ccccc2F)c2c1CCCC2	0.43 µM (active)
Clc1cccc(Nc2ncnc3ccccc23)c1	> 40 µM
Cc1ccc(O)c(NC(=O)COc2cc(C)ccc2C)c1	1.36 µM (active)
O=C(C=Cc1ccccc1F)c1c(-c2ccccc2)c2ccccc2[nH]c1=O	0.37 µM (active)
